Source: PubChem BioAssay AID1159580 (chemical genetic matrix, 2015)
Values joined by “and” are separate entries in the source; they are usually repeats but may differ in a detail not shown here. Equal entries are not always repeated. Screen size: about 5,500 compounds; about 2,000 (36%) were called active. Another 18% or so got no clear call; they are omitted. No stated cut-off is given here; in the data, active means normalized growth mostly below about 0.91 (no sharp cut-off); inconclusive means no clear call, values can overlap the other calls; inactive means mostly above about 0.92. The list shows a part of the results.

Assay: chemical genetic growth profiling, strain panel (AID 1159580);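 further: tested at 20 µM; growth read once vehicle control cultures reached saturation at 30 °C; 1 = growth at the plate median or of vehicle wells; lower values mean less growth of the strain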
Conditions: S. cerevisiae deletion strains, growth OD

Measured: normalized growth

CCn1cc(C(=O)O)c(=O)c2cnc(N3CCCC3)nc21
inactive: locus YAL026C, strain drs2, active compounds read low 0.956 | locus YAL030W, strain snc1, active compounds read low 0.997 | locus YBL061C, strain skt5, active compounds read low 1.01 | locus YBR009C, strain hhf1, active compounds read low 1.04 | locus YBR021W, strain FUR4, active compounds read low 1.03 | locus YBR023C, strain chs3, active compounds read low 1 | locus YBR171W, strain sec66, active compounds read low 1 | locus YBR229C, strain ROT2, active compounds read low 1.01 | locus YBR231C, strain swc5, active compounds read low 1.03 | locus YBR279W, strain paf1, active compounds read low 0.989 | locus YCL011C, strain gbp2, active compounds read low 1 | locus YCL016C, strain dcc1, active compounds read low 1 | locus YCL029C, strain bik1, active compounds read low 0.997 | locus YCL061C, strain MRC1, active compounds read low 1 | locus YCL069W, strain vba3, active compounds read low 0.997 | locus YCR088W, strain abp1, active compounds read low 1.01 | locus YDL005C, strain med2, active compounds read low 1 | locus YDL035C, strain GPR1, active compounds read low 1.02 | locus YDL040C, strain nat1, active compounds read low 0.991 | locus YDL074C, strain BRE1, active compounds read low 1.04 | locus YDL101C, strain DUN1, active compounds read low 1.02 | locus YDL134C, strain PPH21, active compounds read low 1.03 | locus YDL185W, strain tfp1, active compounds read low 1.01 | locus YDL192W, strain arf1, active compounds read low 0.993 | locus YDR001C, strain nth1, active compounds read low 1.01 | locus YDR069C, strain doa4, active compounds read low 1 | locus YDR101C, strain arx1, active compounds read low 0.999 | locus YDR137W, strain rgp1, active compounds read low 0.95 | locus YDR159W, strain sac3, active compounds read low 1.01 | locus YDR162C, strain NBP2, active compounds read low 1.01 | locus YDR195W, strain ref2 1.04 | locus YDR297W, strain sur2, active compounds read low 1.01 | locus YDR318W, strain mcm21, active compounds read low 1 | locus YDR334W, strain swr1, active compounds read low 1.01 | locus YDR335W, strain msn5, active compounds read low 1 | locus YDR388W, active compounds read low 1.01 | locus YDR392W, strain spt3, active compounds read low 1.03 | locus YDR502C, strain sam2, active compounds read low 1.01 | locus YEL003W, strain gim4, active compounds read low 1.01 | locus YEL037C, strain rad23, active compounds read low 0.999 | locus YEL061C, strain CIN8 (second series), active compounds read low 1 | locus YEL061C, strain CIN8, active compounds read low 0.999 | locus YER015W, strain faa2, active compounds read low 1 | locus YER016W, strain bim1, active compounds read low 1.01 | locus YER110C, active compounds read low 1 | locus YER111C, strain swi4, active compounds read low 1.02 | locus YER155C, strain BEM2 (second series), active compounds read low 0.998 | locus YER155C, strain BEM2, active compounds read low 1.01 | locus YER167W, strain BCK2, active compounds read low 1.01 | locus YFR010W, strain ubp6, active compounds read low 0.997 | locus YGL078C, strain dbp3, active compounds read low 1 | locus YGL086W, strain mad1, active compounds read low 1 | locus YGL167C, strain pmr1, active compounds read low 1.01 | locus YGL173C, strain kem1, active compounds read low 1 | locus YGL227W, strain vid30, active compounds read low 1.01 | locus YGL240W, strain doc1, active compounds read low 1.05 | locus YGL248W, strain PDE1, active compounds read low 1 | locus YGL253W, strain hxk2, active compounds read low 1.04 | locus YGR078C, strain PAC10, active compounds read low 1.01 | locus YGR135W, strain pre9, active compounds read low 1.01 | locus YGR252W, strain gcn5, active compounds read low 1.12 | locus YHR013C, strain ard1, active compounds read low 0.998 | locus YHR027C, strain rpn1, active compounds read low 1 | locus YHR030C, strain SLT2, active compounds read low 1 and 0.991 | locus YHR079C, strain IRE1 (second series), active compounds read low 1 | locus YHR079C, strain IRE1, active compounds read low 0.998 | locus YHR094C, strain hxt1, active compounds read low 0.999 | locus YHR129C, strain ARP1, active compounds read low 1.02 | locus YHR142W, strain chs7, active compounds read low 0.962 | locus YHR200W, strain rpn10, active compounds read low 0.998 | locus YIL066C, strain RNR3, active compounds read low 1.01 | locus YIL073C, strain SPO22, active compounds read low 1.1 | locus YIL125W, strain kgd1, active compounds read low 1.01 | locus YIR030C, strain dcg1, active compounds read low 0.987 | locus YJL092W, strain hpr5, active compounds read low 1.01 | locus YJL095W, strain BCK1 (second series), active compounds read low 1 | locus YJL095W, strain BCK1, active compounds read low 1 | locus YJL115W, strain asf1, active compounds read low 0.94 | locus YJL129C, strain trk1, active compounds read low 1.11 | locus YJL134W, strain LCB3, active compounds read low 1 | locus YJL154C, strain vps35, active compounds read low 0.991 | locus YJL164C, strain tpk1, active compounds read low 0.99 | locus YJL166W, strain qcr8, active compounds read low 0.996 | locus YJL168C, strain set2, active compounds read low 1 | locus YJL187C, strain SWE1 (second series), active compounds read low 0.997 | locus YJL187C, strain SWE1, active compounds read low 1 | locus YJR043C, strain POL32, active compounds read low 1.03 | locus YJR066W, strain TOR1, active compounds read low 0.982 | locus YJR075W, strain HOC1, active compounds read low 1.02
active: locus YAL021C, strain ccr4, active compounds read low 0.898
